From PubChem
Sampled rows, rich in hits. Any-hit rate of the full collection: about 3.7%.
MazEF act = activators of E. coli MazEF toxin-antitoxin RNase; 350,000 tested, 0.32% active; FAM/BHQ RNA-DNA oligo cleavage fluorescence, 5 h; AID 504720; P0AE70; activation, % at 20 µM; in the data active = activation above about 50%
Bead autofluor = flagged as autofluorescent in microsphere protease counterscreen; compound autofluorescence counterscreen, microsphere flow cytometry; active compounds read high; fluorescence intensity (concentration not given with the values); 360,000 tested, 3.1% active; in the data active = fluorescence intensity above about 16000; inconclusive = no clear call, values can overlap the other calls
Anthrax LF inh2 = anthrax lethal factor protease inhibition. multiplex microsphere protease cleavage assay, LF. inhibition, % at 10 µM. 360,000 tested, 0.12% active. AID 588501
BoNT-A LC inh2 = BoNT A light chain protease inhibition. multiplex microsphere protease substrate cleavage, flow cytometry. 360,000 tested, 0.17% active. inhibition, % at 10 µM
BoNT-F LC inh = BoNT F light chain protease inhibition. Multiplex microsphere protease cleavage assay, flow cytometry. inhibition, % at 10 µM. 360,000 tested, 0.22% active. AID 588497; in the data active = inhibition above about 35%, passing the limit was not always enough; inconclusive = no clear call, values can overlap the other calls
Of the large screens only hits and unclear results are named; the others gave an inactive call. Cut-off read from the data, not from the text of the source, unless noted: active = inhibition above about 30%; inconclusive = no clear call, values can overlap the other calls; inactive = below that.

Cc1c(Br)cccc1NC(=O)C1(C)CCN1C(C)C (configuration not stated)	none (no result: MazEF act)
C[C@@H]1CN([C@@H](C)CO)C(=O)CCCn2nncc2CO[C@@H]1CN(C)S(=O)(=O)c1ccc(Oc2ccccc2)cc1	none
CCN1C=C(Cc2ccc(F)cc2)C2=C(C1)C(c1ccc(F)cc1)C(C#N)=C(N)O2 (configuration not stated)	MazEF act 77
O=C(NCCCN1CCOCC1)c1cc(-c2ccc(F)cc2)on1	Bead autofluor 18525
O=C(Nc1ccccc1N1CCOCC1)c1ccccc1[N+](=O)[O-]	Bead autofluor 24174
N#Cc1c(-c2ccccc2F)cc(C2CC2)nc1SCC(=O)c1cccs1	MazEF act 65
CS(=O)(=O)Nc1ccc(C(=O)N2CC(=O)Nc3ccccc32)cc1	none
CC(=O)Nc1nc(=S)n(-c2ccccc2)[nH]1	Bead autofluor 22526
N#Cc1ccccc1Cn1cc(C(=O)C2CC2)c2ccccc21	none
Cc1oc2ccc(O)c(CN3CCOCC3)c2c1C(=O)c1ccc(Cl)cc1	Bead autofluor 23586
COc1ccc(C(C(=O)NC2CCCC2)N(C(=O)c2snc(-c3ccc(F)cc3)c2N)c2ccccc2)cc1 (configuration not stated)	Bead autofluor 20660
COCCCNC(=O)c1ccc(-c2nc3ccccc3nc2-c2ccccc2)cc1	none
CCCCSc1nc2c(cc1C#N)CCC2	Bead autofluor 20908
COc1ccc2c(c1)c(=O)oc1cc(OCC(=O)N3CCC(C)CC3)ccc12	Bead autofluor 20779
CCOC(=O)N1CCN(C(=O)CSc2ccccc2)CC1	Bead autofluor 23877
O=C(O)CN1C(=O)/C(=C\C(Br)=C\c2ccccc2)SC1=S	none
CC1(C(=O)Nc2cccc3ccccc23)CCN1C(=O)C1(c2ccccc2)CCCC1 (configuration not stated)	none (no result: MazEF act)
COc1ccc(/C=N/Nc2cc(C)nc3ccccc23)cc1	none
CC(Nc1ccc(Br)cc1)C(=O)NC(=O)NC1CCCCC1 (configuration not stated)	none
COc1ccc(-c2c(C)nn(-c3ccccc3)c2N)cc1	Bead autofluor 20023, BoNT-A LC inh2 inconclusive
CSc1ccc(CN2C(=O)C(F)(F)Oc3c(C(C)=O)cccc32)cc1	none (no result: MazEF act)
NC(=Nc1ccc(Cl)cc1)c1ccccc1	none
CCOC(=O)Cc1csc(NC(=O)COc2ccccc2)n1	Bead autofluor 22960
CCOC(=O)Cc1csc(NC(=O)c2ccco2)n1	Bead autofluor 20219
CCOC(=O)c1ccc(NC(=O)CSc2nnnn2C2CCCCC2)cc1	none
O=C(Nc1cccc(OC(F)(F)F)c1)c1ccc(Br)o1	Bead autofluor 16998
O=[N+]([O-])c1cc(-n2cnnn2)ccc1N1CCC(Cc2ccccc2)CC1	Bead autofluor 16952
CC(=O)N=c1c(C#N)cc2c(=O)n3ccccc3nc2n1CCCOC(C)C	none (no result: Bead autofluor, Anthrax LF inh2, BoNT-A LC inh2, BoNT-F LC inh)
CCOC(=O)C1CCCCN1C(=O)CCc1c(C)nc2ncnn2c1C (configuration not stated)	Bead autofluor 21476
CC1CCN(CCCCOc2ccccc2F)CC1	none
COc1cccc(CSC(C(=O)O)c2ccccc2)c1 (configuration not stated)	none
Clc1nnc(N/N=C/c2ccccc2)c2ccccc12	Bead autofluor 16810
CN1CCN(S(=O)(=O)c2ccc(NC(=O)C(C)(C)C)cc2)CC1	Bead autofluor 22681, BoNT-A LC inh2 inconclusive
CC1(C)OC2COC(c3[nH]nc4c(=O)[nH]c(=O)[nH]c34)C2O1 (configuration not stated)	none
O=C(c1ccc2c(=O)n(Cc3ccccc3)c(=S)[nH]c2c1)N1CCOCC1	none
CCc1cc(N2CCOCC2)cc2c1[nH]c1ccccc12	Bead autofluor 17063
Nc1[nH]c(C(=O)c2ccccc2)c(-c2ccc(Br)cc2)c1C(=O)c1ccc(Br)cc1	none (no result: MazEF act)
COc1cccc(CSc2nnc(C(F)(F)F)n2Cc2ccc(F)cc2)c1	Bead autofluor 22093
O=C(O)CCCc1nc(-c2ccccc2)no1	Bead autofluor 16634
COc1cnn(C(C)(C)C)c(=O)c1Cl	Bead autofluor 19156, BoNT-A LC inh2 inconclusive
CCOC(=O)c1ccc(NC(=O)CN2C(=O)CSCC2=O)cc1	none
COc1ccc(NC(=O)N2CCCc3ccccc32)cc1	Bead autofluor 20850
CC(=O)Nc1cccc(NC(=O)c2ccc(Br)cc2)c1	none
CCOc1cc(CNn2nnnc2N)ccc1OCC(=O)NC(C)(C)C	Bead autofluor 16985
CCOC(=O)N1C2CCC(C2)N1C(=O)OCC	none
COc1ccc(Cc2c(O)nc[nH]c2=O)cc1	Bead autofluor 16832, BoNT-A LC inh2 inconclusive
O=C(COC(=O)CN1CCSC1=O)Nc1ccc(F)cc1Cl	none
O=C(NCC1CCCO1)c1cnc(Cl)c(Cl)c1 (configuration not stated)	Anthrax LF inh2 32.1
Cc1ccc(C(=O)N2[C@@H]3CN(C)C(=O)[C@@]2(Cc2ccccc2)[C@H]2C(=O)N(C)C(=O)[C@@H]32)cc1	none
CCc1nc2ccc(C(=O)NCc3ccc4c(c3)OCO4)cn2c1N(C)CCC(C)C	none (no result: MazEF act)
CC(=O)C1=C(O)C(CSCc2ccccc2)N(C)C1=O (configuration not stated)	none
O=C(NCC1CCCO1)C(C(=O)c1ccc(F)cc1)n1ccccc1=O (configuration not stated)	Bead autofluor 21506
COc1ccccc1-c1cnc(C(O)c2ccc(Cl)c(Cl)c2)[nH]1 (configuration not stated)	none (no result: MazEF act)
CC1Oc2ccc(C#N)cc2N(Cc2cccc(F)c2)C1=O (configuration not stated)	none (no result: MazEF act)
CCc1nc2c(OCc3ccc(F)c(F)c3)cccn2c1N(C)C(=O)c1ccc(OC)cc1	none (no result: MazEF act)
O=C1CC(c2ccccc2)n2ncnc2N1 (configuration not stated)	Bead autofluor 21144, BoNT-A LC inh2 inconclusive
N#Cc1cccc(-c2csc(C(O)(c3ccccc3)C(F)(F)F)n2)c1 (configuration not stated)	none (no result: MazEF act)
Cc1cccc(NC(=O)Nc2nnc([C@@H]3C[C@H](O)[C@@H](CO)O3)s2)c1	none (no result: MazEF act)
CCc1cc(-c2n[nH]c(=S)n2C(C)c2ccccc2)cs1 (configuration not stated)	Bead autofluor 21656
CCc1cccc(C)c1NC(=O)c1cccnc1	Anthrax LF inh2 31.2, BoNT-F LC inh inconclusive
C=CCN1C(=O)/C(=C/c2ccc(-c3ccc(F)cc3)o2)SC1=S	Anthrax LF inh2 64, BoNT-A LC inh2 79
Cc1cccc(N=Nc2c(N)n[nH]c2-c2ccc(Cl)cc2)c1	Bead autofluor 20404
C[C@H](CO)N1C[C@H](C)[C@@H](CN(C)C(=O)Nc2ccccc2F)OCc2cnnn2CCCC1=O	none
Cc1cccc(C)c1NC(=O)CCN1C(=O)C2C3CCC(C3)C2C1=O (configuration not stated)	Bead autofluor 24501
CCN1C=C(Cc2ccccc2C)C2=C(C1)C(c1ccccc1C)C(C#N)=C(N)O2 (configuration not stated)	none
O=C(NC1CCN(Cc2ccccc2)CC1)c1cccc(S(=O)(=O)Nc2ccc(F)cc2)c1	none
O=C(C1CCC(Cn2c(=S)[nH]c3ccccc3c2=O)CC1)N1CCN(c2ccccn2)CC1 (configuration not stated)	none
